Where “and” joins values, the source holds several entries; their conditions need not be identical. Identical values can stand only once. Inconclusive results are not listed. A structure can be active in one record and inactive in another. Calls of active or inactive are those of the source. The call rests on the fitted dose curve; in most records, active means well fitted inhibition curve with a large enough effect in the signal ratio, with a control signal flat (not every such curve was filed as active); inconclusive means small, poorly fitted or top-dose-only effect, or effect the other way, or a change in a side signal; inactive means flat fitted curve, though single readings scatter; the % refers to the signal ratio.
The molecules below were run against Peroxisome proliferator-activated receptor gamma (Homo sapiens) (UniProt P37231) (assay: qHTS assay for small molecule antagonists of peroxisome proliferator-activated receptor gamma signaling (AID 588537)). Details: HEK293 PPARg-UAS-bla, beta-lactamase ratio, antagonist mode; series mostly up to 76.8 µM; activity, negative = inhibition: at the top concentration.
Sequence of Peroxisome proliferator-activated receptor gamma (Homo sapiens) (P37231 whole entry, looked up): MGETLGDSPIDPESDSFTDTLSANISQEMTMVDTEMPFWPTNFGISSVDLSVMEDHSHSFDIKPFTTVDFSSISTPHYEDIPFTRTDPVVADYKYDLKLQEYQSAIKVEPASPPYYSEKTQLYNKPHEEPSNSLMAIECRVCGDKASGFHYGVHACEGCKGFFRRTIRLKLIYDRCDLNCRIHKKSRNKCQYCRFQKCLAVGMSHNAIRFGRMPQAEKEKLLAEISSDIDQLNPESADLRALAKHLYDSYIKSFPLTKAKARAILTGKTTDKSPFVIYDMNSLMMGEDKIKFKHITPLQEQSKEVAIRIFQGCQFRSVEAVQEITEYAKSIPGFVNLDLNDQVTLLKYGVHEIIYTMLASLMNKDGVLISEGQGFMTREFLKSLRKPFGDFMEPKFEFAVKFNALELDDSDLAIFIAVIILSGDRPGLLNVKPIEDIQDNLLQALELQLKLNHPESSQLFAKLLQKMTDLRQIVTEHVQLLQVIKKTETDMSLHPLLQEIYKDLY
Source text: NIH Chemical Genomics Center [NCGC]
U.S. Environmental Protection Agency [EPA]
National Institutes of Environmental Health Sciences [NIEHS]
National Toxicology Program [NTP]
The Peroxisome proliferator-activated receptors (PPARs) are lipid-activated transcription factors of the nuclear receptor superfamily with three distinct subtypes namely PPAR alpha, PPAR delta (also called PPAR beta) and PPAR gamma. All these subtypes heterodimerizes with Retinoid X receptor (RXR) and these heterodimers regulate transcription of various genes. PPAR-gamma (glitazone receptor) ligands have been used in the treatment of type 2 diabetes and dyslipidaemia. It is involved in the regulation of glucose and lipid metabolism. PPAR-gamma activates certain genes like Paraoxonase 1 which is responsible for hydrolyzing organophosphates. PPAR-gamma ligands may also be therapeutically important in the treatment of coronary artery disease, obesity and cancer and atherosclerosis.
NCGC Assay Protocol Summary
Using a beta-lactamase reporter-gene under control of Peroxisome Proliferator-Activated-gamma (PPAR-gamma) response element, a cell-based assay [GeneBLAzer PPAR-gamma-UAS-bla assay developed by Invitrogen] was used to measure PPAR-gamma ligands signaling. GeneBLAzer PPAR-gamma-UAS-bla-HEK293 cells were used with assay medium containing 1% charcoal/dextran treated FBS. The assay was performed in clear bottom black Greiner 1536-well plates. Library compounds were measured for their ability to inhibit the reporter gene activity. Compounds were screened in a titration series in 1536-well format. The fluorescence intensity (405 nm excitation, 460/530 nm emission) was measured using an EnVision plate reader. Data was normalized relative to Rosiglitazone control (50 nM, 100%), and DMSO only wells (basal, 0%). Concentration-response titration points for each compound were fitted to the Hill equation yielding concentrations of half-maximal inhibition (IC50) and maximal response (efficacy) values.
qHTS protocol for PPAR-gamma beta-lactamase assay in antagonist mode
[Step] [Parameter] [Value] [Description]
1. Reagent; 5 uL; 3000 cells/well
2. Incubation; 37 C for 6-6.5 hrs
4. Controls (GW9662, PPAR-gamma antagonist); 23 nL,
5. Agonist (Stimulator); 1uL; Rosiglitazone at 50 nM (final) concentration
6. Incubation; 37 C for 16 hrs
7. Detection reagent; 1 uL of CCF4-dye
8. Incubation; RT for 2 hrs
9. Detection; Fluorescence; Envision plate reader
In the case of COCC(C)N(C(=O)CCl)c1c(C)csc1C (configuration not stated), the Potency is reported as 39.8 µM (active). O=C(O)c1cc[c]([Hg][Cl])cc1 was tested, and the “activity, negative = inhibition” value was 15.7% (inactive). With O=C/C=C/c1ccccc1 the “activity, negative = inhibition” value was 3.92% (inactive). With ClC(Cl)(Cl)Cl the Potency was “inactive”. C[C@H]1CC[C@@H]2[C@@H](C)[C@H]3[C@H](C[C@H]4[C@@H]5CC=C6CC(O[C@@H]7O[C@H](CO)[C@H](O)[C@H](O[C@@H]8O[C@H](CO)[C@@H](O)[C@H](O)[C@H]8O)[C@H]7O[C@H]7O[C@@H](C)[C@H](O)[C@@H](O)[C@H]7O)CC[C@]6(C)[C@H]5CC[C@]34C)N2C1 (some centres not stated) was tested, and the “activity, negative = inhibition” value was -6.8% (inactive). [O]=[Cd] was tested, and the “activity, negative = inhibition” value was 2% (inactive). For O=C1C[C@@H]2OCC=C3CN4CC[C@]56c7ccccc7N1[C@H]5[C@H]2[C@H]3C[C@H]46, the “activity, negative = inhibition” value was 11.9% (inactive). For COC1=CC(=O)O[C@@H](/C=C/c2ccccc2)C1, the “activity, negative = inhibition” value was 4.79% (inactive). For O=C(O)C(Cl)(Cl)Cl, the Potency was “inactive”. With CCOC(=O)c1ccccc1C(=O)OCC the Potency was “inactive”. For O=C1C=CC(=O)C=C1, the “activity, negative = inhibition” value was -4.11% (inactive). With Oc1cc(Cl)c(Cl)cc1Cl the “activity, negative = inhibition” value was 0.326% (inactive). For O=[N+]([O-])C(Br)(CO)CO, the “activity, negative = inhibition” value was 9.82% (inactive). In the case of O=C1CCO1, the “activity, negative = inhibition” value is reported as 2.89% (inactive). C[C@H]1CCC[C@H](O)CCCCCc2cc(O)cc(O)c2C(=O)O1 was tested, and the “activity, negative = inhibition” value was -11.5% (inactive). In the case of N#CN, the “activity, negative = inhibition” value is reported as 3.84% (inactive). With CCCSP(=O)(OCC)SCCC the “activity, negative = inhibition” value was -10.1% (inactive). With O=[N+]([O-])c1ccccc1 the Potency was “inactive”. In the case of O=c1[nH]c(=O)n(Cl)c(=O)n1Cl, the “activity, negative = inhibition” value is reported as 14.6% (inactive). ClCC1CO1 (configuration not stated) was tested, and the “activity, negative = inhibition” value was 1.53% (inactive). For COc1ccc2c(c1OC)C(=O)OC2C1c2cc3c(cc2CCN1C)OCO3 (configuration not stated), the “activity, negative = inhibition” value was 3.64% (inactive). With O=C(NCNC(=O)NC1C(=O)NC(=O)N1CO)NC1C(=O)NC(=O)N1CO (configuration not stated) the “activity, negative = inhibition” value was 4.98% (inactive). In the case of CC(C)(C)c1cc(O)ccc1O, the Potency is reported as “inactive and 44.7 µM (active)”. In the case of ClC=C(Cl)Cl, the “activity, negative = inhibition” value is reported as 5.7% (inactive). In the case of CCCCCCCCOC(=O)c1ccccc1C(=O)OCCCCCCCC, the “activity, negative = inhibition” value is reported as 6.53% (inactive). With ClC1C(Cl)C(Cl)C(Cl)C(Cl)C1Cl (configuration not stated) the “activity, negative = inhibition” value was -4.67% (inactive). For CC(C)CCON=O, the “activity, negative = inhibition” value was 7.72% (inactive).

Source: PubChem BioAssay (NCATS)
